Screening data (PubChem)
KLK7 zymogen act: activates the human kallikrein-7 zymogen. P49862. purified proKLK7, EDANS-DABCYL substrate fluorescence; 100% is mature enzyme control, 0% vehicle. activation, % at 7 µM. actives 0.9% (n = 370,000). AID 652039;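 active = activation above the mean of all tested compounds plus 3 SD, computed per campaign excluding outliers beyond control limits, cut at about 13% in these data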
Target sequence (P49862 whole entry, looked up): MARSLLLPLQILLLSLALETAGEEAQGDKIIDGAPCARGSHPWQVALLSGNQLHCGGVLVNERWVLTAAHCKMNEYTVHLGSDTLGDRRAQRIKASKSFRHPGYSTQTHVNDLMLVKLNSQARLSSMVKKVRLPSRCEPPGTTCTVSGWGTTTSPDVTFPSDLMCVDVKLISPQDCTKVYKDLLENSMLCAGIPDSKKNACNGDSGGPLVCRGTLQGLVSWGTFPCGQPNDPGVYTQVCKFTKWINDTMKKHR
SMARCA2 act: increases SMARCA2 function in MMTV reporter cells; MG213 cells, MMTV-luciferase reporter, dexamethasone, overnight; activation, % at 9.1 µM; actives 1% (n = 370,000); AID 652017; in the data active = activation above about 7.8%;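 note: 0% = vehicle wells and 100% = reference activator wells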
FAS-TE inh: FAS thioesterase (human) inhibition. recombinant FAS-TE, OMFH fluorogenic substrate, fluorescence endpoint. inhibition, % at 15 µM. actives 0.67% (n = 360,000). AID 602261;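 active = compounds whose normalised, plate-corrected inhibition of enzyme fluorescence in the single-dose primary screen is 50% or more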;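 note: 0% = DMSO with enzyme and 100% = substrate without enzyme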
GAA850 FXN act: activators of GAA850 frataxin (FXN) promoter. actives 0.56% (n = 360,000). HEK293 lucGAA850 FXN promoter luciferase reporter, 24 h; percent of 10 µM SAHA response. AID 540364. activation, % at 6 µM;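 active = activation above the average of all compounds screened plus 3 SD, cutoff fixed separately per campaign, cut at about 7.5% in these data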;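 note: 0% = DMSO wells and 100% = 10 µM SAHA wells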
proKLK7 act conf: confirmation of human kallikrein-7 zymogen activators; actives 68% (n = 3,200); activation, % at 7 µM; purified proKLK7, EDANS-DABCYL substrate fluorescence; scaled: vehicle 0, mature enzyme 100; shares compounds with KLK7 zymogen act;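 active = activation, as change over the incubation, above the mean of all tested compounds plus 3 SD, cut at about 13% in these data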
EDANS-DABCYL int: fluorescence interference counter-screen for KLK7 activators. shares compounds with KLK7 zymogen act. EDANS-DABCYL substrate fluorescence interference, no enzyme, 4 h; solvent 0%, active enzyme control 100%. activation, % at 7 µM. actives 80% (n = 3,200);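 active = activation above the all-compound mean plus 3 SD, ignoring values outside control-based bounds, cut at about 4.8% in these data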;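 note: value is the 4 h activation minus the activation read at time zero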
EDANS interf: optically interferes with EDANS-DABCYL fluorescence, kallikrein-7 activator counter-screen | shares compounds with KLK7 zymogen act | EDANS-DABCYL peptide fluorescence interference, no enzyme | EC50, µM | actives 20% (n = 250) | AID 720493;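 active = compounds that raise the fluorescence signal in this interference counterscreen, with EC50 at or below 10 µM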;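 note: intact quenched peptide substrate alone read at 355 nm excitation and 520 nm emission; signal is fluorescence gain from T0 to T4 after four hours at room temperature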
Active calls of the source: *; i = inactive; . = no result shown; ! = repeats disagree. Hits are enriched below; roughly 2.9% of the tested compounds scored in any of these assays.

SMILES | KLK7 zymogen act | SMARCA2 act | FAS-TE inh | GAA850 FXN act | proKLK7 act conf | EDANS-DABCYL int | others
CCc1cc(=O)oc2cc(C)cc(OCC(C)=O)c12 | 13* | 1 | 2 | -2 | 12 | 17*
O=C1Nc2ccc(S(=O)(=O)NCC3CCCO3)c3cccc1c23 (centres undefined) | 48* | -3 | -3 | 2 | 66* | 74*
COc1cc2ccccc2cc1C(=O)N/N=C/c1ccc2c(c1)OCO2 | -32 | -2 | 15 | -5 | . | .
COC(=O)CNC(=O)COC(=O)c1cc(Cl)cc(Cl)c1N | 15* | 0 | -5 | 2 | 53* | 40* | EDANS interf=>69
COc1ccc(-c2cc3ncnc(Cl)c3s2)cc1 | 27* | 6 | -1 | 3 | 4 | 3
COc1ccccc1-c1coc2c(CN3CCN(CCO)CC3)c(O)ccc2c1=O | 111* | 0 | -4 | 0 | 74* | 81*
COc1ccc(-c2cn3nc(SCC(=O)NCC4CCCO4)ccc3n2)cc1 (centres undefined) | 95* | 2 | -5 | 3 | 52* | 70*
COc1ccc(C(=O)NCCc2nnc3ccc(SCC(=O)NCc4ccccc4)nn23)cc1 | -1 | -1 | 1 | 2 | . | .
CCCc1cc(NCc2ccccn2)n2c(nc3ccccc32)c1C#N | -6 | -1 | 7 | -4 | . | .
CN1C(=O)SC(Nc2cccc3ccccc23)C1=O (centres undefined) | 74* | 2 | -3 | -1 | 88* | 85*
CCCc1cc(-n2cnc3ccccc32)n2c(nc3ccccc32)c1C#N | -1 | -1 | 4 | -1 | . | .
CC(=O)c1ccc(NC(=O)Nc2cccc(Cl)c2)cc1 | 0 | -1 | 9 | 2 | . | .
Nc1nc2sc3c(c2cc1C(=O)N1CCOCC1)CCCC3 | 14* | 1 | -4 | -3 | 12 | 14*
COC(=O)c1cc(-c2ccc(C(C)=O)cc2)c(=O)n2c1CCC2 | 39* | 0 | . | . | 72* | 71*
O=C(CN1C(=O)CSC1=O)NC1CCCCC1 | 0 | -3 | -5 | 2 | . | .
O=C(COc1ccc2cc(-c3ccccc3)c(=O)oc2c1)NCC1CCC(C(=O)O)CC1 (centres undefined) | 21* | 1 | -7 | 1 | 60* | 72*
CC(NC(=O)OC(C)(C)C)C(=O)Oc1ccc2ccc(=O)oc2c1 (centres undefined) | 89* | 1 | 8 | -1 | 466* | 445*
N=C1/C(=C\c2coc3ccccc3c2=O)C(=O)N=C2SC=CN12 | 23* | -3 | -43 | 1 | 33* | 32*
CCc1nnc2n1N=C(c1ccc(OC)cc1)CS2 | 0 | -1 | -6 | 1 | . | .
O=C(O)c1cc2ccc(O)cc2oc1=O | 104* | -2 | -9 | -1 | 65* | 73*
O=C(NCCCN1CCCC1=O)c1cc2nc(-c3ccco3)cc(C(F)(F)F)n2n1 | 14* | -1 | -4 | 2 | 13* | 2 | EDANS interf=>69
CCOC(=O)c1cc(=O)n2c(nc3ccccc32)[nH]1 | 23* | 2 | -7 | 1 | 77* | 79*
O=C(Nn1c(-c2ccc(Br)cc2)nc2ccccc2c1=O)c1cccnc1 | -1 | 3 | -2 | 0 | . | .
CC(=O)NCCc1ccc(C(=O)COC(=O)c2ccco2)cc1 | -1 | 1 | -5 | 0 | . | .
COCCCn1c(=N)c(C(=O)NC2CCCCC2)cc2c(=O)n3ccccc3nc21 | 150* | 5 | -6 | 1 | 4 | -3
SMILES | KLK7 zymogen act | SMARCA2 act | FAS-TE inh | GAA850 FXN act | proKLK7 act conf | EDANS-DABCYL int | others
CCCn1c(=O)[nH]c(=O)c2c1nc(-c1ccc(OC(F)F)c(OC)c1)n2CCOC | -1 | 0 | 1 | 4 | . | .
O=C(/C=C/c1cc([N+](=O)[O-])ccc1OC(F)F)Nc1cccc(OC(F)F)c1 | 0 | -4 | 19 | -1 | . | .
Cc1ccc(C(=O)Nc2c3c(nn2C(C)(C)C)CS(=O)(=O)C3)cc1C | 0 | 0 | -7 | 0 | . | .
CCN1C(=O)c2cccc3c(S(=O)(=O)NCc4cccnc4)ccc1c23 | 53* | 1 | 2 | 0 | 71* | 78*
CN(C)S(=O)(=O)c1cccc(COC(=O)c2cc([N+](=O)[O-])ccc2N2CCOCC2)c1 | 0 | 1 | 34 | 3 | . | .
Cc1cccc(C2=NN(c3ccccc3)[C@@H](C(=O)N3CCOC3=O)[C@@H]2C)c1 | 26* | 0 | 19 | -2 | 114* | 70*
O=C(c1ccco1)N1CCN(C(=O)c2cnn3c(C(F)(F)F)cc(-c4cccs4)nc23)CC1 | 25* | -2 | -5 | -1 | -4 | 1
CCN1C(=O)c2cccc3c(S(=O)(=O)NC(Cc4ccccc4)C(=O)O)ccc1c23 (centres undefined) | 51* | 1 | -8 | 1 | 66* | 67*
O=C(c1ccc(CS(=O)c2ccc(Br)cc2)o1)N1CCN(C2CCCCC2)CC1 (centres undefined) | 0 | -3 | -3 | 1 | . | .
CCC1OC23CCCCC2C(C#N)(C(=N)O3)C1(C#N)C#N (centres undefined) | 14* | 0 | -1 | 0 | 68* | 62*
CCn1c(=O)c2c3c(sc2n2cnnc12)CCC3 | 1 | 1 | -5 | 1 | . | .
CCCCn1c(N)c(N(CCOC)C(=O)CSCc2c(C)noc2C)c(=O)[nH]c1=O | 0 | -1 | -9 | 1 | . | .
CC(NC(=O)CSc1ncccc1C(=O)O)C1CC2CCC1C2 (centres undefined) | 0 | 3 | -5 | 2 | . | .
N#Cc1ccc(Oc2ccc(-c3cnc4ccccc4n3)cc2)cc1C#N | 0 | -1 | 42 | 0 | . | .
CC(C)(C)OC(=O)CN1c2cccc3cccc(c23)S1(=O)=O | 13* | -3 | 2 | 0 | 6 | 13*
COC(=O)COc1ccc2cc(-c3ccccc3)c(=O)oc2c1 | 102* | -1 | 4 | 1 | 68* | 66*
COC(=O)Cc1c(C)c2ccc(O)c(CN3CCCC(C)C3)c2oc1=O (centres undefined) | 53* | 1 | -1 | 2 | 76* | 75*
O=C(Nc1ccc2c(c1)OCCO2)Nc1ccc2c(c1)OCO2 | 1 | 5 | -4 | 0 | . | .
CC1NC(=O)c2cccnc2-n2c1nc1cc(F)c(F)cc1c2=O (centres undefined) | 1 | 2 | -2 | 2 | . | .
CN[C@H]1C[C@H]2c3[nH]c4ccccc4c3CCN2C(=O)[C@H]1[C@H](C)O | 28* | -3 | -10 | 0 | 14* | 13*
CCN1C(=O)NC(c2ccc(Cl)cc2)C2=C1CCCC2=O (centres undefined) | 0 | -4 | -2 | 1 | . | .
